PRMT1 inh: inhibitors of human PRMT1 | recombinant PRMT1, activity-based probe fluorescence polarization | inhibition, % at 2.79 µM | 1.3% of 370,000 active | AID 652257;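 active = inhibition above about 21% made by adding two undisclosed values, limit read from the data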
Target sequence (Q99873 whole entry, looked up): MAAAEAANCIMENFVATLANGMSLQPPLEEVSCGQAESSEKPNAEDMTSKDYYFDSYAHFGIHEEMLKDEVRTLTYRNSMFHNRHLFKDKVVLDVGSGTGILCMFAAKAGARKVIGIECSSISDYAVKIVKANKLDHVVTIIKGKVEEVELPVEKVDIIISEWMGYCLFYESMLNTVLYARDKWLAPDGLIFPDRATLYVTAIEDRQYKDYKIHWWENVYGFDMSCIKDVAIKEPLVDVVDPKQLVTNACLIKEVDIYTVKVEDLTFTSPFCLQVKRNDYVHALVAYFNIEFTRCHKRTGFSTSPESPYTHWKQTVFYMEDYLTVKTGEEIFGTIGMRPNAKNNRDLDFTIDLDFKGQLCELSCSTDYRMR
rCAG RNA binder: r(CAG) repeat RNA binding | TO-PRO-1 dye displacement fluorescence | inhibition, % at 3 µM | 1.3% of 370,000 active | AID 651821;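 active = inhibition above the plate cutoff, the mean of all test compounds on that plate plus 3 SD, cut at about 35% in these data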;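 note: 0% = DMSO alone and 100% = 100 µM mitoxantrone as full dye displacement; higher means more dye released from RNA so lower well fluorescence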
TLR9-MyD88 inh: TLR9-MyD88 interaction inhibition | AID 504734 | CHO BLA complementation TLR9-MyD88, CCF4 FRET ratio | 0.21% of 340,000 active | inhibition, % at 4.98 µM;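 active = inhibition above the mean over all tested compounds plus 3 SD, cut at about 21% in these data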;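 note: 0% = DMSO only wells and 100% = clavulanate BLA inhibitor control wells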
NOD2 RIPK2 PPI: blocks binding of human NOD2 to RIPK2. 0.38% of 360,000 active. inhibition, % at 4.98 µM. AID 624267. CHO BLA complementation NOD2-RIPK2, CCF4 ratio; in the data active = inhibition above about 21%;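 note: 0% = vehicle only and 100% = reference blocker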
ABHD5 PLIN5 PPI: ABHD5-PLIN5 protein interaction inhibition | Q00G26+Q8WTS1 | Split G. princeps luciferase complementation, luminescence, 4 h | inhibition, % at 4 µM | 0.78% of 360,000 active;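 active = inhibition above the mean inhibition across every tested compound plus 3 SD, cut at about 22% in these data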;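 note: 0% = DMSO only wells and the 100% control is not disclosed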
TLR4 MyD88 comp: inhibitors of human TLR4-MyD88 binding; 0.18% of 200,000 active; HeLa CL3-4 TLR4/MyD88 BLA complementation, FRET ratio; AID 861; O00206+Q99836; inhibition, % at 8.4 µM; in the data active = inhibition above about 25%;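 note: 0% = vehicle and 100% = reference inhibitor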
rCAG binder conf: r(CAG) RNA repeat binding, confirmation | shares compounds with rCAG RNA binder | TO-PRO-1 dye displacement fluorescence | inhibition, % at 3 µM | 70% of 4,300 active | AID 652065;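 active = inhibition above a per-plate cutoff, the mean inhibition of sample wells plus 3 SD, cut at about 35% in these data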;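 note: loss of TO-PRO-1 fluorescence as compound displaces dye from 1x1 AA loop RNA; 0% = DMSO only wells and 100% = 100 µM mitoxantrone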
DNA CAG counter: DNA CAG dye complex inhibition counter-screen; shares compounds with rCAG RNA binder; d(CAG) DNA oligo TO-PRO-1 dye displacement, fluorescence; inhibition, % at 3 µM; 94% of 4,300 active; AID 652068;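 active = inhibition above its plate's cutoff, the mean test-well inhibition plus 3 SD, cut at about 4.8% in these data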;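 note: 0% = DNA dye mix with DMSO and 100% = 100 µM mitoxantrone; hits displace the dye from DNA and so lower well fluorescence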
* hit, by the source's call; / = no result shown. This is a sample that favours compounds with a hit; in the whole collection about 3.3% have one here.

SMILES	PRMT1 inh	rCAG RNA binder	TLR9-MyD88 inh	NOD2 RIPK2 PPI	ABHD5 PLIN5 PPI	TLR4 MyD88 comp	rCAG binder conf	DNA CAG counter
COc1cc(/C=C(\CC(=O)O)c2nc3ccccc3s2)ccc1OCC(=O)Nc1ccccc1F	2	59*	-4	-9	-1	/	62*	23*
O=C(Nc1ccc2ccccc2c1)c1ccc(NS(=O)(=O)c2ccc(Br)s2)cc1	0	71*	-3	4	-3	4	88*	57*
O=C(CCN1CCN(c2ccccc2)CC1)N/N=C/c1ccc(O)c(O)c1O	23*	56*	4	-8	-15	14	45*	21*
O=C(NCc1ccccc1)c1ccc2nc(-c3ccco3)c(-c3ccco3)nc2c1	44*	56*	1	8	24*	-4	56*	26*
COc1cc(C=Nn2c(-c3ccccc3F)n[nH]c2=S)ccc1OCc1ccccc1	19	53*	/	/	/	/	48*	12*
NC(=O)C1CCN(c2nc(-c3ccc4ccccc4c3)cs2)CC1	0	4	5	-6	1	/	/	/
O=C(CSc1nc(O)c(Cc2ccccc2)c(=O)[nH]1)Nc1nnc(SCc2ccccc2)s1	2	53*	6	3	1	-7	28	7.5*
Cc1ccc(S(=O)(=O)N2[C@@H](c3ccccc3)C(C(=O)O)=CC[C@H]2c2cccs2)cc1	1	42*	1	7	-1	/	43*	9.4*
COc1ccc2nc(C)cc(SCC(=O)N/N=C/c3cccc4ccccc34)c2c1	-2	8	0	4	-2	-1	/	/
Cc1ccc(S(=O)(=O)N2[C@@H](c3ccccc3F)C(C(=O)O)=CC[C@H]2c2cccs2)cc1	-2	45*	2	-4	-2	/	46*	12*
O=S(=O)(Nc1nc2ccccc2nc1N1CCN(c2ccccc2)CC1)c1ccc(F)cc1	4	69*	-10	-5	7	0	67*	28*
CCCCCCCCN1C(=O)[C@@H](CC(=O)N2CCCC2)C[C@@]2(C(=O)OC)C1=C[C@H](C(C)(C)C)O[C@@H]2C	5	3	/	/	/	/	/	/
N#C/C(=C\c1ccc(OCc2ccc(C(=O)O)cc2)cc1)C(=O)NCc1ccccc1	1	41*	11	-17	2	/	30	5.9*
CC(C)(C)OC(=O)NCc1ccc(CNC(=O)c2nc[nH]c2C(=O)N2CCN(C(=O)OC(C)(C)C)CC2)cc1	-2	-8	-6	-10	5	/	/	/
O=C1CCC([N+](=O)[O-])C(c2ccc(-c3ccccc3)cc2)N1 (centres undefined)	-2	-3	8	-8	1	/	/	/
CCSc1nnc(N2C(=O)c3ccc(C(=O)c4ccc(C(=O)O)cc4)cc3C2=O)s1	0	6	3	-2	2	/	/	/
O=C(CSc1nnc(-c2ccccn2)n1-c1ccc(Cl)cc1)Nc1ccc(S(=O)(=O)Nc2nccs2)cc1	0	74*	/	/	/	/	75*	39*
Cc1cccc2sc(NC(=O)c3ccc(NS(=O)(=O)c4cccs4)cc3)nc12	1	80*	5	-1	8	-6	76*	40*
CC(C)CNc1ncnc2c1ncn2[C@H]1CN(Cc2ccc(-c3ccccc3)cc2)C[C@@H](CO)O1	-2	6	/	1	0	/	/	/
COc1ccc([C@@H]2CC=C(C(=O)O)[C@H](c3ccc(Cl)cc3)N2S(=O)(=O)c2ccc(C)cc2)cc1OC	5	57*	-3	-12	-4	/	34	9.3*
Cc1cccc2cc(/C=N/Nc3ccc(C(=O)O)cc3)c(Cl)nc12	6	47*	3	4	2	/	43*	11*
CCN(CC)S(=O)(=O)c1cccc(-c2n[nH]c(=S)n2C(C)COC)c1 (centres undefined)	3	1	-2	-2	-5	11	/	/
COc1ccc(C(=O)CNc2ccc(C)cc2C)cc1	7	0	0	-2	5	/	/	/
Cc1nn(C)c(C(=O)Sc2cccc(Cl)c2)c1[N+](=O)[O-]	7	-3	0	7	3	/	/	/
O=C(O)c1ccc(-c2sc(Nc3ccccc3)n[n+]2-c2ccc(F)cc2)cc1	/	/	2	1	0	/	/	/
FC(F)(F)c1ccc(/C=N/n2c(COc3ccccc3)n[nH]c2=S)cc1	14	51*	-3	-1	-3	/	37*	8.5*
